Measurements taken from paper PMC5540273 (PLoS ONE, 2017).

These molecules were tested on CSNK1G1. Conditions: concentration: 1 μM, replicates: in singlicate; n = 1.
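Note: KINOMEscan kinase panel screen.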

Row | Compound | %Inh [%]
1 | CCCC(=O)Nc1n[nH]c2ncc(-c3cccc4ccccc34)cc12 [SB-642057] | 4
2 | Nc1nc(N)c2nc(-c3ccccc3)[nH]c2n1 [SKF-12778] | 18
3 | Cl.c1ccc(Cn2cnc3cc(Nc4ncnc5ccccc45)ccc32)cc1 [GW272142] | 1
4 | COc1cccc(-n2cnc3c(N)ncnc32)c1 [SKF-97416] | 0
5 | COC(=O)c1c(-c2ccccc2)c2cc(Br)ccc2c(=O)n1Cc1ccc(S(C)(=O)=O)cc1 | 7
6 | COc1cccc(C2=C(Nc3cccc(C(=O)O)c3)C(=O)NC2=O)c1 [SB-390770] | 2
7 | O=C1NC(=O)C(c2ccccc2)=C1Nc1cccc(O)c1 [SB-390534] | 0
8 | O=c1cc(N2CCOCC2)nc2n(Cc3ccc(F)c(Cl)c3)ccn12 [GSK2297099] | 12
9 | Cc1nnc(-c2ccc3ncn(-c4ccc(S(C)=O)cc4)c3c2)o1 (stereo not shown) | 0
10 | CCc1nc(-c2cccc(C)c2)c(-c2ccncc2)s1 | 0
11 | CCn1c(-c2ccoc2)nc2cnccc21 [SB-733887] | 0
12 | COc1cc2ncn(-c3cc(OCc4ccc(S(C)(=O)=O)cc4)c(C(N)=O)s3)c2cc1OC [GW869979] | 0
13 | COc1ccc(-c2coc3ccc(-c4nnc(SCc5cccc(C#N)c5)o4)cc23)cc1 | 11
14 | Fc1cccc(CSc2nnc(-c3ccc4c(c3)CCO4)o2)c1 | 15
15 | Cc1ccc(Oc2ccc(Nc3ncnc4cc[nH]c34)cc2C)cn1 | 12
16 | COc1ccc(-n2cnc3c(N)ncnc32)cc1 [SKF-97236] | 13
17 | COc1cc(Nc2nccc(N3CCC(NC(=O)C(C)c4ccc(Cl)cc4)C3)n2)cc(OC)c1OC (stereo not shown) [GSK1379757] | 0
18 | Cc1nn2c(=O)cc(N3CCOCC3)nc2n1Cc1cccc(Cl)c1Cl [GSK2342769] | 0
19 | COc1ccc(-c2cc3c(C)nc(N)nc3n([C@H]3CC[C@H](O)CC3)c2=O)cn1 | 0

Row | Compound | %Inh [%]
20 | COc1cc2ncn(-c3cc(OCc4ccncc4)c(C(N)=O)s3)c2cc1OC [GSK336313] | 0
21 | COc1cc(Nc2nccc(N3CCC(NC(=O)C4COc5ccccc5O4)C3)n2)cc(OC)c1OC (stereo not shown) [GSK1379761] | 3
22 | Nc1ncnc2c1ncn2-c1cccc(F)c1 [SKF-97560] | 0
23 | CCC(=O)c1c(-c2ccccc2)c2cc(Cl)ccc2c(=O)n1Cc1cc(C(=O)NC2CC2)n(C)n1 | 0
24 | Nc1n[nH]c2ncc(-c3ccccc3)cc12 [SB-517081] | 68
25 | Cc1nc(N(C)[C@H]2CN(C(=O)CC#N)CC[C@H]2C)c2cc[nH]c2n1 | 5
26 | CC(C)(C)c1ccc(C(=O)Nc2cn3cc(-c4ccccc4)ccc3n2)cc1 | 0
27 | FC(F)(F)c1ccc(-c2ncn(CCCN3CCOCC3)c2-c2ccncc2)cc1 [SB-217780] | 0
28 | O=C(Nc1n[nH]c2nc(-c3ccccc3)c(Cl)cc12)C1CC1 [SB-734909] | 0
29 | COc1ccc(-c2cc3c(C)nc(N)nc3n([C@H]3CC[C@H](OCCO)CC3)c2=O)cn1 | 0
30 | Cc1ccc(-c2ccc3c(ccc4sc5c(c43)NC[C@@H](C)N=C5N(C)C)n2)cn1 | 0
31 | Nc1n[nH]c2nnc(-c3ccccc3)c(-c3ccccc3)c12 [GW554060] | 0
32 | CCC(=O)c1c(-c2ccccc2)c2cc(Cl)ccc2c(=O)n1Cc1ccc(C(=O)O)cc1 | 0
33 | CCS(=O)(=O)c1ccc(OC)c(Nc2ncc(-c3ccc(F)cc3)o2)c1.Cl [GW591947] | 13
34 | CCS(=O)c1ccc(-c2coc3ccc(-c4nnc(C)o4)cc23)cc1 (stereo not shown) | 0
35 | O=C(NCc1cccs1)c1cc(C(=O)c2c(Cl)cccc2Cl)c[nH]1 [GW823670] | 0
36 | COc1cccc(C2=C(N(C)c3ccccc3)C(=O)NC2=O)c1 [SB-334865] | 1
37 | OCCCNc1nccc(-c2c(-c3cccc(C(F)(F)F)c3)nn3cc(C(F)(F)F)ccc23)n1 [GW630813] | 0
